From PubChem BioAssay (NCATS)
Results filed as inconclusive are left out. Where a call stands in place of a potency, no number is given. Active and inactive are the calls of the source. Calls come from the whole dose curve; as a rule, active = well fitted inhibition curve with a large enough effect; inconclusive = small, poorly fitted or top-dose-only effect; inactive = flat fitted curve, though single readings scatter.
Potency is the fitted concentration of half-maximal effect.

Each molecule was assayed on CP297 (assay: qHTS profiling for inhibitors of Plasmodium falciparum proliferation (AID 504749; note: nearly all actives have a fitted effect of over 60% in size)). Details: P. falciparum in erythrocytes, SYBR Green DNA, 72 h; series mostly up to 28.7 µM.
How it was run: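 P. falciparum-infected erythrocytes (0.3% parasitemia, 2.5% hematocrit) incubated with compound 72 h at 37 C, 5% CO2. Parasite DNA detected by SYBR Green after lysis, overnight at room temperature; normalised to 0.29 uM artemisinin and DMSO.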
For `CC/C=C\C/C=C\C/C=C\C/C=C\C/C=C\C/C=C\CCC(=O)O`, the Potency was “inactive”. With `O=C(O)/C=C/c1ccccc1` the Potency was “inactive”. With `CC(=O)Oc1cccc(C(=O)O)c1OC(C)=O` the Potency was “inactive”. For `CC(CNC(=O)c1cccnc1)NC(=O)c1cccnc1` (centres undefined), the Potency was “inactive”. For `CN=C1C=CC(=C(c2ccc(N(C)C)cc2)c2ccc(N(C)C)cc2)C=C1`, the Potency was 1.07 µM (active). In the case of `CC/C(=C(/CC)c1ccc(OP(=O)(O)O)cc1)c1ccc(OP(=O)(O)O)cc1`, the Potency was “inactive”. `ClC(Cl)Cl` was tested, and the Potency was “inactive”. For `CCCCCCCCCCCCCCCCCC[N+](C)(C)CCC[Si](OC)(OC)OC`, the Potency was “inactive”. With `Oc1cc(O)cc(O)c1` the Potency was “inactive”. For `CC(=O)Nc1c(I)c(C(=O)O)c(I)c(N(C)C(C)=O)c1I`, the Potency was “inactive”. In the case of `CC(C)CCC[C@@H](C)[C@H]1CC[C@H]2[C@@H]3CC=C4C[C@@H](O)CC[C@]4(C)[C@H]3CC[C@]12C`, the Potency was “inactive”. For `CCCCCCCCCCCCOCCCN`, the Potency was “inactive”. With `CC(C)(C)c1ccc2c(S(=O)(=O)O)c(C(C)(C)C)ccc2c1` the Potency was “inactive”. With `CCSc1ccc2c(c1)N(CCCN1CCN(C)CC1)c1ccccc1S2` the Potency was “inactive”. With `c1ccc(-n2cnnn2)cc1` the Potency was “inactive”. `CN1CCC(OC(=O)C(Oc2ccc(Cl)cc2)Oc2ccc(Cl)cc2)CC1` was tested, and the Potency was “inactive”. In the case of `CC(C)Cc1ccc([C@@H](C)C(=O)NS(C)(=O)=O)cc1`, the Potency was “inactive”. With `CCCc1ccc(C(=O)O)cc1` the Potency was “inactive”. With `CNC(=O)c1c(I)c(C(=O)NCC(=O)Nc2c(I)c(C(=O)O)c(I)c(C(=O)NCCO)c2I)c(I)c(N(C)C(C)=O)c1I` the Potency was “inactive”. For `CC1CC(O)CC(C)(C)C1` (centres undefined), the Potency was “inactive”. In the case of `C=Cc1ccc(S(=O)(=O)O)cc1`, the Potency was “inactive”. With `OCC1(CO)COC(C(Cl)(Cl)Cl)OC1` the Potency was “inactive”. With `CC(C)(C)CC(C)(C)c1cc(Cc2cc(C(C)(C)CC(C)(C)C)cc(-n3nc4ccccc4n3)c2O)c(O)c(-n2nc3ccccc3n2)c1` the Potency was “inactive”. `O=C(O)c1ccc(OCCn2ccnc2)cc1` was tested, and the Potency was “inactive”. `CC(C)c1ncc([N+](=O)[O-])n1C` was tested, and the Potency was “inactive”. In the case of `CN1c2c(nc(N)[nH]c2=O)NCC1CNc1ccc(C(=O)NC(CCC(=O)O)C(=O)O)cc1` (centres undefined), the Potency was “inactive”. For `N=C(N)n1cccn1`, the Potency was “inactive”. In the case of `N[C@H](CC(=O)O)C(=O)O`, the Potency was “inactive”. For `NCC(O)CC(=O)O` (centres undefined), the Potency was “inactive”. For `CCN(CC)C(=O)c1cccnc1`, the Potency was “inactive”. With `CCOC(C)OCC` the Potency was “inactive”. With `FCOC(C(F)(F)F)C(F)(F)F` the Potency was “inactive”. For `CN[C@@H]1[C@H](O[C@H]2[C@H](O[C@H]3[C@H](O)[C@@H](O)[C@H](N=C(N)N)[C@@H](O)[C@@H]3N=C(N)N)O[C@@H](C)[C@]2(O)C=O)O[C@@H](CO)[C@H](O)[C@H]1O`, the Potency was “inactive”. With `CC(C)[C@@H](N)C(=O)O` the Potency was “inactive”. With `O=C(O)COc1ccc(CCNS(=O)(=O)c2ccccc2)s1` the Potency was “inactive”. For `CC(=O)Nc1ccc(OC(=O)c2ccccc2O)cc1`, the Potency was “inactive”. In the case of `CC(C)O`, the Potency was “inactive”. For `C=CC[C@@H]1/C=C(\C)C[C@H](C)C[C@H](OC)[C@H]2O[C@@](O)(C(=O)C(=O)N3CCCC[C@H]3C(=O)O[C@H](/C(C)=C/[C@@H]3CC[C@@H](O)[C@H](OC)C3)[C@H](C)[C@@H](O)CC1=O)[C@H](C)C[C@@H]2OC`, the Potency was 1.9 µM (active). In the case of `Cc1cc(=O)c(C(=O)N[C@@H](C(=O)N[C@@H]2C(=O)N3C(C(=O)O)=C(CSc4nnnn4C)CS[C@H]23)c2ccc(O)cc2)c[nH]1`, the Potency was “inactive”.
